From PubChem BioAssay come the findings set out here.

Structures are written as SMILES. Activity calls are given as the source filed them. Unless noted, how the calls were made is not given here.

The nature of assay [1]: compounds binding Alexa647 anti-His antibody – biochemical, small-molecule microarray, 635 nm fluorescence, artefact control for SMM control protein annotation, primary screen (AID 1128).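 Further: score merges feature fluorescence with signal-to-noise for each printed compound spot.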 As to conditions: higher = more signal.
Assay [2] deals with Human papillomavirus type 1a E7 protein (residues 1-88). As to the kind of experiment: HPV1a E7 small-molecule binders, primary screen, biochemical, small-molecule microarray, residues 1-88, 635 nm (AID 1129). As to conditions: small-molecule microarray binding, fluorescence 635 nm; higher = more signal.
For assay [3], the target named is Focal adhesion kinase 1 (Homo sapiens) (UniProt Q05397). The experiment in a line: PTK2 protein binding on printed compound slides – biochemical, small-molecule microarray, 635/667 nm fluorescence, BSA, DTT, primary screen (AID 1130).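 Further: composite of spot emission at 667 nm and signal to noise over triplicate slides.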 As to conditions: 635 nm fluorescence, higher = more signal.
The test system of assay [4] is Fibrinogen (Alexa647-labelled). As to the kind of experiment: Alexa647-fibrinogen binding to printed small molecules – biochemical, small-molecule microarray, 635/667 nm fluorescence, artefact control for SMM control-protein annotation, profiling panel (AID 1131).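 Further: z-score merges 667 nm fluorescence with per-spot signal-to-noise over triplicate slides.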 As to conditions: fibrinogen-A647 binding fluorescence, higher = more signal.
The target in assay [5] is Follistatin (Homo sapiens) (UniProt P19883). The experiment in a line: FST protein binding to printed compounds – biochemical, small-molecule microarray, 635/667 nm fluorescence, primary screen (AID 1132). As to conditions: 635 nm fluorescence, higher = more signal.
In assay [6] the target is Fibroblast growth factor 2 (Homo sapiens) (UniProt P09038). The experiment in a line: basic fibroblast growth factor binding to printed compounds – biochemical, small-molecule microarray, 635/667 nm fluorescence, primary screen (AID 1133). As to conditions: FGF2, fluorescence 635/667, higher = more signal.
A short description of assay [7]: JC-1 mitochondrial potential readout, lung cancer cells – cell-based, A549, JC-1 fluorescence, basal, 24 h, 100 nL, profiling panel (AID 1138).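 Further: A549 lung adenocarcinoma cells under basal conditions with no added stimulus; test concentration not given here.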 The following applies: higher = more signal.
For another assay, the system named is Lefty1. As to the kind of experiment: Lefty1 protein binding to printed compounds – biochemical, small-molecule microarray, 635/667 nm fluorescence, primary screen (AID 1139). The following applies: fluorescence 635/667, higher = more signal.
Assay [8] deals with wheat germ agglutinin (Triticum aestivum), Alexa647-labelled. As to the kind of experiment: Alexa647-WGA lectin binding to printed small molecules – biochemical, small-molecule microarray, 635/667 nm fluorescence, artefact control for SMM control-protein annotation, profiling panel (AID 1140).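 Further: score merges 667 nm feature emission with signal to noise over triplicate slides.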 As to conditions: WGA-A647 binding, 635 nm fluorescence, higher = more signal.
For assay [9], the target named is Luciferin 4-monooxygenase (Photinus pyralis) (UniProt P08659). As to the kind of experiment: inhibition of purified Photinus pyralis luciferase – biochemical, luminescence, purified enzyme, 2006 set, primary screen (AID 1141).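 Further: cell-free assay with purified firefly luciferase at 100 ng per well in PBS; test concentration not given here.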 As to conditions: purified firefly luciferase, SteadyGlo luminescence, 30 min; higher = more signal, called active from +8 up or from −8 down.

The test system of assay [10] is Wnt5a (protein binding on small-molecule microarray). As to the kind of experiment: small molecules binding Wnt5a protein – biophysical, small-molecule microarray, 635/667 nm fluorescence, primary screen (AID 1142).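 Further: fluorescence read at 667 nm with signal to noise per printed feature.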 The following applies: 635 nm fluorescence, higher = more signal.
Assay [11] is described as follows: ATP-based viability of Huh7 replicon cells – cell-based, CellTiter-Glo luminescence, basal, 48 h, cytotoxicity control for HCV replication inhibitor project, primary screen (AID 1143).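 Further: Huh7 hepatoma cells carrying a hepatitis C replication reporter with no stimulus; test concentration not given here.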 As to conditions: higher = more signal, called active from +8 up or from −8 down. On the technique in general: A replicon is a self-replicating genome or part of one, used to study replication in cells.

Assay [12] can be described thus: Pseudomonas biofilm growth suppression – PAO1 strain, BacTiter-Glo luminescence, LB-PBS, primary screen (AID 1144). The following applies: P. aeruginosa PAO1 biofilm, 12 h, higher = more signal.
The nature of assay [13]: basal CRE-LacZ reporter activity in PC12 – cell-based, unstimulated, primary screen (AID 1145). The following applies: no forskolin, luminescence, 4.5 h, higher = more signal, called active from +8 up or from −8 down.
The nature of assay [14]: forskolin-driven CRE-LacZ activity in PC12 – cell-based, CRE-LacZ reporter, forskolin-stimulated, primary screen (AID 1146).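 Further: PC12 cells with 6xCRE LacZ reporter stimulated by forskolin 10 µM; beta-galactosidase reporter signal reflecting CREB driven transcription.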 As to conditions: luminescence, 4.5 h, higher = more signal, called active from +8 up or from −8 down.
In assay [15] the target is Streptavidin (Streptomyces avidinii) (UniProt P22629). As to the kind of experiment: compounds binding control protein streptavidin – biophysical, small-molecule microarray, 635/667 nm fluorescence, artefact control for SMM compound annotation, primary screen (AID 1147).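 Further: signal reflects streptavidin binding to arrayed compounds as a control protein.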 The following applies: higher = more signal.
A short description of assay [16]: probe aInhba binding on compound microarray – biochemical, small-molecule microarray, 635/667 nm fluorescence, primary screen (AID 1148).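 Further: score merges 667nm spot fluorescence with signal-to-noise for antibody binding to printed compounds.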 As to conditions: higher = more signal.
Assay [17] deals with Torsin-1A (Homo sapiens) (UniProt O14656). As to the kind of experiment: TOR1A wild-type binding on microarray – cell lysate, small-molecule microarray, lysate, 635/667 nm, primary screen (AID 1149). The following applies: COS7 hTOR1A-WT lysate, 635 nm fluorescence, higher = more signal.
Assay [18] shares this target. The experiment in a line: torsin A mutant lysate binding on microarrays – cell lysate, small-molecule microarray, COS7 lysate, 635/667 nm fluorescence, primary screen (AID 1150).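 Further: score pools 667 nm emission and signal to noise measuring lysate protein binding.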 As to conditions: COS7 hTOR1A mutant lysate, 635 nm fluorescence, higher = more signal.
Assay [19] concerns Sonic hedgehog protein (Shh). As to the kind of experiment: Sonic hedgehog microarray binding compounds – biochemical, small-molecule microarray, 635/667 nm fluorescence, primary screen (AID 1151).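 Further: Shh protein binding to compounds spotted on small-molecule microarray slides; score combines spot fluorescence intensity with signal-to-noise across triplicate slides.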 The following applies: 635 nm fluorescence, higher = more signal.

Sequence of Luciferin 4-monooxygenase (Photinus pyralis) (P08659 whole entry, looked up): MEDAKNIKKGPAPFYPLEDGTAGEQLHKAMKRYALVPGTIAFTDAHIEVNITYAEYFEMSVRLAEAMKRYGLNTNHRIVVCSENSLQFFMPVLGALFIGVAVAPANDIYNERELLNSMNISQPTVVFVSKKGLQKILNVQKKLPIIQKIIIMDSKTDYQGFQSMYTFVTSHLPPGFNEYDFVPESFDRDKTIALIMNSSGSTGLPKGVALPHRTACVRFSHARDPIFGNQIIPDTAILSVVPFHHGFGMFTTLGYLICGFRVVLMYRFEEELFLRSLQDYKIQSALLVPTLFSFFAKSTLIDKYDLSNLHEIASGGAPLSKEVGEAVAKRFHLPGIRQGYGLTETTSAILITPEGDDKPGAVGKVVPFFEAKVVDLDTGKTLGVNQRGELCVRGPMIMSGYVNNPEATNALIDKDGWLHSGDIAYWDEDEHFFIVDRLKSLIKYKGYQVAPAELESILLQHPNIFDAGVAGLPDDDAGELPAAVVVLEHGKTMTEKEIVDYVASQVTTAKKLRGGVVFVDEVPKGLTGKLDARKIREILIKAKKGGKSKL
Sequence of Follistatin (Homo sapiens) (P19883 whole entry, looked up): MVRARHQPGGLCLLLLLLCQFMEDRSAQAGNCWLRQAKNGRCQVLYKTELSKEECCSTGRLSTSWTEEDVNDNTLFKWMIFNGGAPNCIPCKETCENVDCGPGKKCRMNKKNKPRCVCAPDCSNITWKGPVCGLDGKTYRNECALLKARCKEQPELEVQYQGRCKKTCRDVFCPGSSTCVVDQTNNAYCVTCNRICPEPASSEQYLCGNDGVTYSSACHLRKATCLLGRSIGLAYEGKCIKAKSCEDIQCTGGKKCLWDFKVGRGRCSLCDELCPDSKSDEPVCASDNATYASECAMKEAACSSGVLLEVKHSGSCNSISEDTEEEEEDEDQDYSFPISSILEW
Sequence of Fibroblast growth factor 2 (Homo sapiens) (P09038 whole entry, looked up): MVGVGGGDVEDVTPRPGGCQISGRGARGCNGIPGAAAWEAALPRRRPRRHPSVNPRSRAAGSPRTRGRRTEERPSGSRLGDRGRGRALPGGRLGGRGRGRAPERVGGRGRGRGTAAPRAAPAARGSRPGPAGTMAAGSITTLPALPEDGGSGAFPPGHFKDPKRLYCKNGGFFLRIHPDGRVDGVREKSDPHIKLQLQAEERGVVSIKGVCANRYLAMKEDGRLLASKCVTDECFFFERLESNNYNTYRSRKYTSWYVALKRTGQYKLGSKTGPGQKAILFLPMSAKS
Sequence of Focal adhesion kinase 1 (Homo sapiens) (Q05397 whole entry, looked up): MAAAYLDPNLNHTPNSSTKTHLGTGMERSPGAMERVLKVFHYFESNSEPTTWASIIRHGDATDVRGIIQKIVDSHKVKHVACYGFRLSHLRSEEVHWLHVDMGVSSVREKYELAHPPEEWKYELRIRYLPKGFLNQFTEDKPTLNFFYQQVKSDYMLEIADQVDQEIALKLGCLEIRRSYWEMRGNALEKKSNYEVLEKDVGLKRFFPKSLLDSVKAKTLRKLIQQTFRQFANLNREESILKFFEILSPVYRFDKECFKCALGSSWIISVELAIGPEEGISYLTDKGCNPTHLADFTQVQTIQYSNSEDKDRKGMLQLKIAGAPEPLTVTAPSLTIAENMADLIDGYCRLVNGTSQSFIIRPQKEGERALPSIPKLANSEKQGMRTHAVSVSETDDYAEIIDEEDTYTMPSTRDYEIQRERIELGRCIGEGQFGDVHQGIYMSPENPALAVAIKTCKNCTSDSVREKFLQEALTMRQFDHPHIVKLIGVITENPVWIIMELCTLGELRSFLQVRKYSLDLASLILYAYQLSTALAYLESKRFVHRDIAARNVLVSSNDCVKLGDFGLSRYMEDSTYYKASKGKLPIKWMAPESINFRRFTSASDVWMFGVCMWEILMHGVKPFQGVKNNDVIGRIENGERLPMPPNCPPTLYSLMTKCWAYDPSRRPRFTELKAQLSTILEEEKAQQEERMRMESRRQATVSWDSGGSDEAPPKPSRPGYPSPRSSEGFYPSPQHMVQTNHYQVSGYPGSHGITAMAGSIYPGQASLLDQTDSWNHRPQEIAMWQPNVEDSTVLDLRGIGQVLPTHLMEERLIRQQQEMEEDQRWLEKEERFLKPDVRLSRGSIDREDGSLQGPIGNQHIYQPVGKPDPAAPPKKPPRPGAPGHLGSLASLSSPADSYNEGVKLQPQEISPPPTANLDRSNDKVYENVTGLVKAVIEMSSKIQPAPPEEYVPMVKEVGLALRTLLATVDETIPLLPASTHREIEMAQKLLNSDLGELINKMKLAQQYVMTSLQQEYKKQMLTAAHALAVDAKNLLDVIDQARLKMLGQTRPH
Sequence of Streptavidin (Streptomyces avidinii) (P22629 whole entry, looked up): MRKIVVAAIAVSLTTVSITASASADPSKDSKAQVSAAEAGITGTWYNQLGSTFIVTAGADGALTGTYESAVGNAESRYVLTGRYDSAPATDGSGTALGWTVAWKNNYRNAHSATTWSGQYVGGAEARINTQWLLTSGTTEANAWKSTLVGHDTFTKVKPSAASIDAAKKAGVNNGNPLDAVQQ
Sequence of Torsin-1A (Homo sapiens) (O14656 whole entry, looked up): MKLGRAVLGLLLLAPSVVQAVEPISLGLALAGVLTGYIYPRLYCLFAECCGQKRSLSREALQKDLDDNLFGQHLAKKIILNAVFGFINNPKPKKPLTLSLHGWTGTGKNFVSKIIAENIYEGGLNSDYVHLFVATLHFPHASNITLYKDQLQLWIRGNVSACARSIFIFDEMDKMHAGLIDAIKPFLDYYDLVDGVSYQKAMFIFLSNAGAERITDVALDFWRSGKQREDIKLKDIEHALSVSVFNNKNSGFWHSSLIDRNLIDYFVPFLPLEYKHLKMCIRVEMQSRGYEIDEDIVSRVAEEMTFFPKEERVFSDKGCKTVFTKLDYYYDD

Regarding `COCCOC(=O)N1C(=O)[C@@]2(c3cc(C#CC4=CCCCC4)ccc31)[C@H](C(=O)N1CCc3cc(OC)c(OC)cc3C1)[C@H]1C(=O)O[C@H](c3ccccc3)[C@H](c3ccccc3)N1[C@@H]2c1ccc(OCCO)cc1`, the composite z-score worked out at 1.2 in [1]; 1.14 in assay [2]; 0.756 in assay [3]; 0.868 in assay [4]; 1.15 in assay [5]; 1.16 in assay [6]. Further, the composite z-score was 1.1 with Lefty1; 0.118 in assay [8]; 0.538 in [10]; 0.665 in [15]; 0.0649 in assay [16]; 0.304 with Torsin-1A (Homo sapiens) [17]. Further, the composite z-score was found to be 0.295 with Torsin-1A (Homo sapiens) [18] and 1.38 in [19]. Moreover, the z-score in assay [7] was -1.21; in assay [9], -1.09 (inactive); in assay [11], -0.571 (inactive); in assay [12], -0.259 (inactive); in assay [13] it was -0.475 (inactive); in assay [14], -0.381 (inactive).
As for `CC(C)[C@@H](CO)NC(=O)[C@H]1[C@@H](c2ccccc2)N(c2ccccc2)O[C@@H]1C`, the composite z-score in assay [1] was 0.398; in assay [2], -0.253; in assay [3], -0.168; in [4] it was 0.0711; in assay [5] it was 0.104; in assay [6] it was 0.0808. The composite z-score was 0.216 in the assay with Lefty1; 0.149 in [8]; -0.106 in assay [10]; -0.327 in [15]; 0.0953 in assay [16]; -0.261 in the assay with Torsin-1A (Homo sapiens) [17]. Moreover, the figures for the composite z-score (with Torsin-1A (Homo sapiens) [18]; in assay [19]) were -0.0316 and 0.463, respectively. Moreover, the z-score is 0.204 in assay [7]; -0.21 (inactive) in assay [9]; -0.206 (inactive) in assay [11]; -0.736 (inactive) in assay [12]; -0.415 (inactive) in assay [13]; -1.35 (inactive) in assay [14].
In the case of `COc1ccc(C(O)C2C=CC3C(=O)NC(=O)C3N2Nc2ccccn2)cc1` (stereo not given), the composite z-score was 0.246 in [1]; 0.178 in assay [2]; -0.235 in assay [3]; 0.055 in assay [4]; 0.198 in assay [5]; 0.338 in [6]. The composite z-score in the assay with Lefty1 is 0.513; in assay [8], 0.899; in [10] it was 0.273; in assay [15], -0.0335; in assay [16] it was 0.0659; with Torsin-1A (Homo sapiens) [17] it was 0.21. In addition, the composite z-score stood at 0.353 in the assay with Torsin-1A (Homo sapiens) [18] and 0.3 in assay [19]. Further, the z-score in assay [7] was -0.0269; in [9] it was -1.99 (inactive); in [11] it was 1.06 (inactive); in assay [12], -0.727 (inactive); in assay [13], -0.329 (inactive); in [14], -0.239 (inactive).
Regarding `CCC(CC)C(O)C1C=CC2C(=O)N(C)C(=O)C2N1Nc1ccccc1` (stereo not given), the composite z-score in [1] is 1.02; in [2], 1.08; in assay [3], 0.43; in assay [4] it was 0.964; in assay [5], 0.895; in [6] it was -0.194. Besides, the composite z-score in the assay on Lefty1 amounted to 0.434; in assay [8], 1.1; in assay [10], 0.334; in assay [15] it was 1.48; in [16], 0.288; in the assay with Torsin-1A (Homo sapiens) [17], 0.551. Besides, the values for the composite z-score (in the assay with Torsin-1A (Homo sapiens) [18]; in assay [19]) were 0.235 and -0.09, respectively. In addition, the z-score in assay [7] was -0.513; in assay [9], -0.445 (inactive); in assay [11], 0.667 (inactive); in assay [12], -0.625 (inactive); in [13], 0.822 (inactive); in assay [14], -0.214 (inactive).
Turning to `C=C/C=C/[C@H]1C(=C)CN([C@@H](Cc2ccccc2)C(=O)OC)[C@@H]1[C@H](O)Cc1ccccc1`, the composite z-score in assay [1] was -0.677; in [2], -0.748; in assay [3], -0.526; in [4], -0.108; in assay [5], 0.174; in [6], -0.348. The composite z-score with Lefty1 was -0.426; in assay [8] it was 0.0321; in assay [10], -0.224; in [15], -0.663; in [16], -0.0736; with Torsin-1A (Homo sapiens) [17], -1.74. In addition, the composite z-score was -1.4 in the assay with Torsin-1A (Homo sapiens) [18] and 0.122 in [19]. Further, the z-score in assay [7] is 0.0936; in assay [9] it was -0.494 (inactive); in assay [11] it was -0.123 (inactive); in assay [12], 0.0605 (inactive); in assay [13], 5.75 (inactive); in assay [14], 0.794 (inactive).
